# From PubChem BioAssay (NCATS)
# Several values for one entry are separate records, joined by “and”; a condition that tells them apart may be missing. Equal values may be shown once. Records with an inconclusive call do not appear. Where a call stands in place of a potency, no number is given. Activity calls are given as the source filed them. Unless noted, calls follow the shape of the full dose curve.
# How the values were obtained:
# [1] = biological target: Bile acid receptor (Homo sapiens) (UniProt Q96RI1); experiment: qHTS assay for small molecule antagonists of farnesoid X receptor signaling (AID 588526)
# Summary of the method: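 Antagonist mode: titrated compounds tested against chenodeoxycholic acid stimulation (normalized to 50 uM CDCA and DMSO) in GeneBLAzer HEK293T cells for 16 h. Beta-lactamase read by CCF4 fluorescence; IC50 from Hill fits.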
# [2] = biological target: Bile acid receptor (Homo sapiens) (UniProt Q96RI1); experiment: qHTS assay for small molecule agonists of farnesoid X receptor signaling (AID 588527); details: HEK293T FXR-UAS-bla, beta-lactamase ratio, 16 h; stronger effect = higher value; also: series mostly up to about 77 µM
# Summary of the method: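 FXR-UAS-bla HEK293T, 10% dialyzed FBS; cpds up to 92 uM titration, 16 h 37 C; CCF4 dye 2 h RT; fluorescence. Normalized to chenodeoxycholic acid 100 uM (100%) and DMSO (0%); Hill fit gives EC50, efficacy.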
# [3] = biological target: Glucocorticoid receptor (Homo sapiens) (UniProt P04150); experiment: qHTS assay for small molecule agonists of glucocorticoid receptor signaling (AID 588532; active = well fitted curve in the direction sought with a large enough effect in the signal ratio, with a control signal flat; the % refers to the signal ratio); details: HeLa MMTV-bla, beta-lactamase ratio, agonist, 18 h; stronger effect = higher value; percent of dexamethasone control, DMSO zero
# Summary of the method: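 MMTV-bla HeLa beta-lactamase reporter cells in 1% charcoal/dextran FBS medium, compounds up to 92 uM for 18 h at 37 C, CCF4 readout; normalized to 0.1 uM dexamethasone (100%), EC50 and efficacy from Hill fits.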
# [4] = biological target: Glucocorticoid receptor (Homo sapiens) (UniProt P04150); experiment: qHTS assay for small molecule antagonists of glucocorticoid receptor signaling (AID 588533; active = well fitted inhibition curve with a large enough effect in the signal ratio, with a control signal flat, not every such curve was filed as active; the % refers to the signal ratio)
# Summary of the method: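 Antagonist-mode qHTS: compound titrations added to GRE-bla HeLa cells, then dexamethasone 2 nM final; 18 h, 37 C. CCF4 FRET fluorescence normalized to dexamethasone and DMSO; IC50 from Hill fit.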
# [5] = biological target: Peroxisome proliferator-activated receptor gamma (Homo sapiens) (UniProt P37231); experiment: qHTS assay for small molecule agonists of peroxisome proliferator-activated receptor gamma signaling (AID 588536; active = well fitted curve in the direction sought with a large enough effect in the signal ratio, with a control signal flat, not every such curve was filed as active; the % refers to the signal ratio)
# Summary of the method: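 Compound treatment: 16 h, 37 C, HEK293 GeneBLAzer cells. Detection: CCF4, 2 h RT. Values: Hill-fit EC50, efficacy as % of 2 uM rosiglitazone.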
# [6] = biological target: Peroxisome proliferator-activated receptor gamma (Homo sapiens) (UniProt P37231); experiment: qHTS assay for small molecule antagonists of peroxisome proliferator-activated receptor gamma signaling (AID 588537; active = well fitted inhibition curve with a large enough effect in the signal ratio, with a control signal flat, not every such curve was filed as active; the % refers to the signal ratio;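 also: reporter cells co-stimulated with 50 nM rosiglitazone agonist during compound treatment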)
# Summary of the method: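 Read-out: CCF4 fluorescence (ex 405, em 460/530 nm) after 2 h at RT. Cells were HEK293 carrying a UAS-bla reporter and treated 16 h at 37 C with compound plus rosiglitazone (50 nM final). Normalized to rosiglitazone and DMSO.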
# [7] = biological target: Vitamin D3 receptor (Homo sapiens) (UniProt P11473); experiment: qHTS assay for small molecule antagonists of vitamin D receptor signaling (AID 588541);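 also: receptor activated by calcitriol during compound treatment; series mostly up to about 77 µM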
# Summary of the method: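 VDR-UAS-bla HEK293T cells in 2% charcoal-stripped FBS were stimulated with 1-alpha,25-dihydroxyvitamin D3 (3 nM final) plus compound for 16 h at 37 C. The beta-lactamase CCF4 readout was normalized to 50 nM agonist and DMSO, and Hill fits gave IC50.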
# [8] = qHTS assay for small molecule agonists of retinoid X receptor alpha signaling (AID 588544); details: HEK293T RXRa-UAS-bla, beta-lactamase reporter, 18 h; 530 nm emission
# [9] = biological target: Retinoic acid receptor RXR-alpha (Homo sapiens) (UniProt P19793); experiment: as above
# [10] = biological target: Thyroid hormone receptor beta (Homo sapiens) (UniProt P10828); experiment: qHTS assay for small molecule agonists of thyroid hormone receptor beta signaling (AID 588545)
# Summary of the method: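 Cells (2500/well) were seeded, incubated 4 hrs at 37 C, dosed with a compound series, incubated 18 hrs, loaded with CCF4 dye for 2 hrs at RT, then read for fluorescence. Data were scaled between DMSO (0%) and 10 nM T3 (100%).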
# [11] = qHTS assay for small molecule antagonists of retinoid X receptor alpha signaling (AID 588546; active = well fitted inhibition curve with a large enough effect in the signal ratio, with a control signal flat, not every such curve was filed as active; the % refers to the signal ratio;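 also: cells stimulated with 9-cis-retinoic acid as agonist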); details: HEK293T RXRa-UAS-bla, beta-lactamase ratio, antagonist mode; measured here: W530 green channel, cytotoxicity proxy
# Summary of the method: (§1)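 Beta-lactamase reporter inhibition, read as CCF4 fluorescence ratio (ex 405, em 460/530 nm) after 2 h at RT. HEK293T UAS-bla cells, 2500/well, were stimulated with 9-cis-RA at 500 or 100 nM final alongside test compound for 18 h at 37 C.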
# [12] = biological target: Retinoic acid receptor RXR-alpha (Homo sapiens) (UniProt P19793); experiment: as above; details: HEK293T RXRa-UAS-bla, beta-lactamase ratio, antagonist mode
# Summary of the method: as §1
# [13] = biological target: Voltage-gated inwardly rectifying potassium channel KCNH2 (Homo sapiens) (UniProt Q12809); experiment: qHTS Assay for Small Molecule Inhibitors of the Human hERG Channel Activity (AID 588834; active = well fitted curve in the direction sought with a large enough effect; an effect the other way counts as inactive or inconclusive;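 also: U2OS cells transduced with hERG by BacMam; top concentration of the series differs between compounds; lower thallium flux fluorescence means stronger hERG block; nearly all actives have a fitted effect of over 50% in size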)
# Summary of the method: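 Cells were infected with hERG-BacMam virus for 4 hrs at room temperature, grown overnight, then seeded at 2000/well. After dye loading and roughly 10 min compound treatment, thallium influx was triggered and fluorescence recorded.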
# [14] = biological target: Peroxisome proliferator-activated receptor delta (Homo sapiens) (UniProt Q03181); experiment: qHTS assay for small molecule agonists of peroxisome proliferator-activated receptor delta signaling (AID 588534)
# Summary of the method: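 Titration series tested in agonist mode on beta-lactamase reporter cells; 18 hrs at 37 C after a 5 hr pre-incubation. Readout: CCF4 fluorescence, 2 hrs RT. Hill equation gives EC50 and maximal response.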
# [15] = biological target: Thyroid hormone receptor beta (Homo sapiens) (UniProt P10828); experiment: qHTS assay for small molecule antagonists of thyroid hormone receptor beta signaling (AID 588547; active = well fitted inhibition curve with a large enough effect in the signal ratio, with a control signal flat, not every such curve was filed as active; the % refers to the signal ratio;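 also: cells stimulated with 0.4 nM T3 agonist during compound exposure; series mostly up to about 77 µM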); details: TR-UAS-bla HEK293, beta-lactamase ratio, antagonist mode, 18 h
# Summary of the method: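 TR-UAS-bla GripTite HEK293 cells in 2% charcoal/dextran FBS medium; compounds 0.59 nM to 92 uM with T3 at 0.4nM final, 18 h at 37 C. Beta-lactamase read by CCF4 fluorescence (460/530 nm); Hill fits gave IC50 and efficacy.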
# [16] = qHTS assay for small molecule antagonists of peroxisome proliferator-activated receptor delta signaling (AID 588535; active = well fitted inhibition curve with a large enough effect in the signal ratio, with a control signal flat, not every such curve was filed as active; the % refers to the signal ratio;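 as to max response: cells co-treated with a PPAR-delta agonist as stimulator during compound exposure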); details: HEK293T PPARd-UAS-bla, beta-lactamase FRET ratio, 18 h; 460 nm channel
# Summary of the method: (§2)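 Beta-lactamase reporter read-out (405 nm excitation, 460/530 nm emission) after CCF4 loading for 2 hrs at RT. HEK293T PPAR-delta-UAS-bla cells, 2% charcoal/dextran FBS, compounds for 18 hrs at 37 C. Hill fit gave IC50 and efficacy.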
# [17] = biological target: Peroxisome proliferator-activated receptor delta (Homo sapiens) (UniProt Q03181); experiment: as above
# Summary of the method: as §2
# [18] = biological target: Luciferin 4-monooxygenase (Photinus pyralis) (UniProt P08659); experiment: Biochemical firefly luciferase enzyme assay for NPC (AID 624030; active = well fitted curve in the direction sought with a large enough effect; an effect the other way counts as inactive or inconclusive;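 also: purified P. pyralis luciferase at 10 nM with luciferin and ATP substrate; series mostly up to about 59 µM; nearly all actives have a fitted effect of over 70% in size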)
# Summary of the method: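 Purified P. pyralis luciferase at 10 nM in 50 mM Tris Acetate (final), luminescence read within 5 minutes of enzyme addition to compounds. Activity normalised to PTC124 versus DMSO; concentration-response curves classed by r2, magnitude and activity.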
# [19] = S16 Schwann cell viability assay (CellTiter-Glo assay) (AID 624031; active = well fitted curve in the direction sought with a large enough effect; an effect the other way counts as inactive or inconclusive;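 also: native untransfected S16 rat Schwann cells; cellular ATP luminescence as a viability measure; series mostly up to about 58 µM; nearly all actives have a fitted effect of over 70% in size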)
# Summary of the method: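 Following overnight culture in 10% FBS DMEM, parental S16 rat Schwann cells are dosed for 24 h at 37 °C. Viability is read as CellTiter-Glo luminescence and expressed as % activity relative to DMSO (0%) and no-cell wells.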
# [20] = S16 Schwann cell PMP22 intronic element firefly luciferase assay (AID 624032; active = well fitted curve in the direction sought with a large enough effect; an effect the other way counts as inactive or inconclusive; also: series mostly up to about 58 µM; nearly all actives have a fitted effect of over 30% in size)
# Summary of the method: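 Rat S16 Schwann cells stably carrying firefly luciferase driven by a PMP22 intronic element, in 10% FBS, treated 24 h at 37 C. ONE-Glo luminescence normalized to PTC124 control and DMSO (0%); curves classed by r2, magnitude and activity.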
# Sequence of Bile acid receptor (Homo sapiens) (Q96RI1 whole entry, looked up): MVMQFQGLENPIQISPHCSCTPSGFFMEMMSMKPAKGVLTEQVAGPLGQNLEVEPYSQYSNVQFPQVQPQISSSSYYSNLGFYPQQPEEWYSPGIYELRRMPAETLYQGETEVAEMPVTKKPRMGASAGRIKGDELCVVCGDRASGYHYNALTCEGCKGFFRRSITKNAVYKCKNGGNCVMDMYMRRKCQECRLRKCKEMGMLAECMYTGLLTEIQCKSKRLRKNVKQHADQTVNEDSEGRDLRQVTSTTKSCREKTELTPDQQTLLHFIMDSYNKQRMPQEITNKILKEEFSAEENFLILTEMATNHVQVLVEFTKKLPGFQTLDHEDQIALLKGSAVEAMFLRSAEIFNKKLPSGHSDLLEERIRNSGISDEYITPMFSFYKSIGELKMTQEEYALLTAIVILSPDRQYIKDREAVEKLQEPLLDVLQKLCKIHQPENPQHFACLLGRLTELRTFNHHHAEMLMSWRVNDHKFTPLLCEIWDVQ
# Sequence of Voltage-gated inwardly rectifying potassium channel KCNH2 (Homo sapiens) (Q12809 whole entry, looked up): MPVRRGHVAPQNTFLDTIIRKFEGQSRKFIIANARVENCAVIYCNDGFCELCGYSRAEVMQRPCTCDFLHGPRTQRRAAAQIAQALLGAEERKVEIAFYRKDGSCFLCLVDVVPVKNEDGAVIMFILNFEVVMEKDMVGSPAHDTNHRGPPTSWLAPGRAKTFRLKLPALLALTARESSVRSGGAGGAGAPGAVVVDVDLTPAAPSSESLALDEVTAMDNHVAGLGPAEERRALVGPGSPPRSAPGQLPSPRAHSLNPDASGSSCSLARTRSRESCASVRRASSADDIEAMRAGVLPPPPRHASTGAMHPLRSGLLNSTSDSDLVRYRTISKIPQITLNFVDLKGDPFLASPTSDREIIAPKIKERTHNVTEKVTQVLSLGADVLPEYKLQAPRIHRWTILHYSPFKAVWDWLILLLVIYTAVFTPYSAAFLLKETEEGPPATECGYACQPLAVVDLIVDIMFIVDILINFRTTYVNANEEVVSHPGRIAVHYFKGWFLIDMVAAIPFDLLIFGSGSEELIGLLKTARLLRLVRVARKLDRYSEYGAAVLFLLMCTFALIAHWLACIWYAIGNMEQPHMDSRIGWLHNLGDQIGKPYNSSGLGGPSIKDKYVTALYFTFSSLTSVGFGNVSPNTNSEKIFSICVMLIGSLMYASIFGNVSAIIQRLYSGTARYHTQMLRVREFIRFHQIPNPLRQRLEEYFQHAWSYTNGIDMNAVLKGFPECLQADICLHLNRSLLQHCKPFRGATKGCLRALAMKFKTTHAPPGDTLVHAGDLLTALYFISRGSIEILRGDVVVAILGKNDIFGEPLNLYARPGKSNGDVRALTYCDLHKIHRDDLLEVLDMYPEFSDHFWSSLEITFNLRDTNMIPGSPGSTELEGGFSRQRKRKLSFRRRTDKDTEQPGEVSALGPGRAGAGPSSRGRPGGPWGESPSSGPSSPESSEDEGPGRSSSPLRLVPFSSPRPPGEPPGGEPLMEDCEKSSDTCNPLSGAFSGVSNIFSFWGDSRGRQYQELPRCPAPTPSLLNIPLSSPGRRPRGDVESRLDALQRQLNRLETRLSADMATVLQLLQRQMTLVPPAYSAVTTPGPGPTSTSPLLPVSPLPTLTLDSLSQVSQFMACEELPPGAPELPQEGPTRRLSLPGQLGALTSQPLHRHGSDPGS
# Sequence of Thyroid hormone receptor beta (Homo sapiens) (P10828 whole entry, looked up): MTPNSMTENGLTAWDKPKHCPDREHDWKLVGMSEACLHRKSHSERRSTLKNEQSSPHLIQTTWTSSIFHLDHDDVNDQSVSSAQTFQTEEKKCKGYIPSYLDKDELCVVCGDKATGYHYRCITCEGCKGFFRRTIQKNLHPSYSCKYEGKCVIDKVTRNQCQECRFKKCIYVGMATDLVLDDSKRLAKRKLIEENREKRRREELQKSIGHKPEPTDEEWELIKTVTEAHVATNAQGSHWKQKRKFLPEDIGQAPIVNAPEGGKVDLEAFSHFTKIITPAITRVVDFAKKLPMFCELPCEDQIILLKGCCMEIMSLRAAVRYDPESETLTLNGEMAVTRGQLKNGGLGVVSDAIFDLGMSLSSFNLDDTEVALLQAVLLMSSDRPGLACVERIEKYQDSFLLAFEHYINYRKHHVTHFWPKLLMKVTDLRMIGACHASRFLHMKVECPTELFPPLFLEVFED
# Sequence of Peroxisome proliferator-activated receptor gamma (Homo sapiens) (P37231 whole entry, looked up): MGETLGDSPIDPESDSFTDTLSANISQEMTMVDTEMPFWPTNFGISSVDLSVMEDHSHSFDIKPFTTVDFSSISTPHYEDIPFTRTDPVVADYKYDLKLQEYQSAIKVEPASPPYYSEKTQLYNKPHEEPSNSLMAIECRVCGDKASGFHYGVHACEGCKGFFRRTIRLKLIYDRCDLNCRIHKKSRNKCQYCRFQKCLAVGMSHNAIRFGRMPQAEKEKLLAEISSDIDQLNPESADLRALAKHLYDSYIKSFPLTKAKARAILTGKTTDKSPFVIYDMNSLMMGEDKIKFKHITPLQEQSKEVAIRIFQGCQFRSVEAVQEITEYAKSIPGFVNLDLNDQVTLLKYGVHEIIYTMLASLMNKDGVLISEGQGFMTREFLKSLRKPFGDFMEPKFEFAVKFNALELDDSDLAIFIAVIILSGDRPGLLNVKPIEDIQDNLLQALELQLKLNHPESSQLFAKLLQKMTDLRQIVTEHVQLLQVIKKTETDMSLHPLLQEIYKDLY
# Sequence of Retinoic acid receptor RXR-alpha (Homo sapiens) (P19793 whole entry, looked up): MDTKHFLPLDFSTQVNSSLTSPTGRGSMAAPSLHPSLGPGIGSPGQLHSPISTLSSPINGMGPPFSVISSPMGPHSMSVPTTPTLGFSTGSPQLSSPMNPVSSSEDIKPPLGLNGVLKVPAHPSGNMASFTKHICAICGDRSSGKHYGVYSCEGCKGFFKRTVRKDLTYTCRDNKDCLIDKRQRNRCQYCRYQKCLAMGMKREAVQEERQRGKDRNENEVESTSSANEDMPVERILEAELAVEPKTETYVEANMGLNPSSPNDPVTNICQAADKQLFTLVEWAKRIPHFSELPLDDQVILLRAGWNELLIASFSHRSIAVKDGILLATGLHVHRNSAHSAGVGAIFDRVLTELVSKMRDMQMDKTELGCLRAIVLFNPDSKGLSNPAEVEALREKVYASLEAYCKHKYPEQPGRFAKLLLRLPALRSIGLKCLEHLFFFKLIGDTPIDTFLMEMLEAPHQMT
# Sequence of Vitamin D3 receptor (Homo sapiens) (P11473 whole entry, looked up): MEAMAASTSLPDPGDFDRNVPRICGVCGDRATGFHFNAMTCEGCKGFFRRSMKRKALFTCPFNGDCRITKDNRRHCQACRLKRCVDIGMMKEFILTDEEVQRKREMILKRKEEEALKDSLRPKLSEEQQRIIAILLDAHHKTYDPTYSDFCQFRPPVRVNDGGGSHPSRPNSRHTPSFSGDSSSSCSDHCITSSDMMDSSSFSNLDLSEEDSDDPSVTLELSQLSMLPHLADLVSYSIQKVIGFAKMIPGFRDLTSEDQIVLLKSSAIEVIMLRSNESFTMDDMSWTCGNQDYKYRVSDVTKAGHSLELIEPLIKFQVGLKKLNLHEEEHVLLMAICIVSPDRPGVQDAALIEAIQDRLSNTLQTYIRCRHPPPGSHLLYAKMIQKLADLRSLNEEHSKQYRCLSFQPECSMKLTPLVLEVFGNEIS
# Sequence of Glucocorticoid receptor (Homo sapiens) (P04150 whole entry, looked up): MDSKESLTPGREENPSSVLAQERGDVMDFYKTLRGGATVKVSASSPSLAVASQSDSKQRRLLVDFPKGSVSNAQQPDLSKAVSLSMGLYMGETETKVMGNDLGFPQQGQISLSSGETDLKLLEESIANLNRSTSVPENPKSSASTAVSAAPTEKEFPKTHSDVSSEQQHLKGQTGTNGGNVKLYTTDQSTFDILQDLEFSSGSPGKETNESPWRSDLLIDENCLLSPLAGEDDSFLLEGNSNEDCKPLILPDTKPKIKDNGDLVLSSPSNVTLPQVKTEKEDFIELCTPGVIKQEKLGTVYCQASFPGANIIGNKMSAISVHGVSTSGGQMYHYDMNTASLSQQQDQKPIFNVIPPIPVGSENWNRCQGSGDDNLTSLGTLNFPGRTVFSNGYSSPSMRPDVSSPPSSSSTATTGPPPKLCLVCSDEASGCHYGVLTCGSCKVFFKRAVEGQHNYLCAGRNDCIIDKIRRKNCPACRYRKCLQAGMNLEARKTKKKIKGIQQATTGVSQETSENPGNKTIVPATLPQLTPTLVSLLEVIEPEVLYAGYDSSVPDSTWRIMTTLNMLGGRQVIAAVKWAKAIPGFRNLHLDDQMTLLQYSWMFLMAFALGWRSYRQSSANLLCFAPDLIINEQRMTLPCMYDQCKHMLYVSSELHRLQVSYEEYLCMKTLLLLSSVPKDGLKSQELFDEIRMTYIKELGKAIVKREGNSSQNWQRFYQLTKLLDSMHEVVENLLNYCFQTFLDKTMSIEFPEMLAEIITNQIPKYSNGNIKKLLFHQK
# Sequence of Peroxisome proliferator-activated receptor delta (Homo sapiens) (Q03181 whole entry, looked up): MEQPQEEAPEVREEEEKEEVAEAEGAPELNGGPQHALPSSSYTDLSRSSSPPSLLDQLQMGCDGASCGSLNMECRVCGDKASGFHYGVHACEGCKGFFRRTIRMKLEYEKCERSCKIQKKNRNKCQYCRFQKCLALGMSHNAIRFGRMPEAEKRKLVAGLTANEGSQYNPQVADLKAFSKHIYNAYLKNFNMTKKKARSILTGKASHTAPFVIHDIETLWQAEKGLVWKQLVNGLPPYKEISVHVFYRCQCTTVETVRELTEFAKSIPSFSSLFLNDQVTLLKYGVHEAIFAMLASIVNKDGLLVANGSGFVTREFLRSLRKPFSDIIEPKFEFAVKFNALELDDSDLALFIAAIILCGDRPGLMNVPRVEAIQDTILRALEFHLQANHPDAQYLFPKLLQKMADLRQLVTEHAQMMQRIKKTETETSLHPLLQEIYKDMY
compound,measurement,setting,value
O=[N+]([O-])/N=C1\NCCN1Cc1ccc(Cl)nc1,outcome,[1],inactive
same,activation,[2],1.01% (inactive)
same,activation,[3],6.65% (inactive)
same,Potency,[4],inactive
same,outcome,[5],inactive
same,Potency,[6],inactive
same,Potency,[7],inactive
same,max response,[8],-17.3%
same,Potency,[9],inactive
same,outcome,[10],inactive
same,max response,[11],-10.6%
same,max response,[12],-0.806% (inactive)
same,Potency,[13],inactive
COc1nn(CSP(=S)(OC)OC)c(=O)s1,outcome,[1],inactive
same,activation,[2],3.32% (inactive)
same,activation,[3],12.2% (inactive)
same,Potency,[4],inactive
same,outcome,[14],inactive
same,Potency,[7],inactive
same,outcome,[10],inactive
Nc1ccc(Sc2ccc(N)cc2)cc1,outcome,[1],inactive
same,activation,[2],-1.33% (inactive)
same,activation,[3],8.24% (inactive) and -4.53% (inactive)
same,Potency,[4],inactive
same,outcome,[14],inactive
same,outcome,[5],inactive
same,Potency,[6],inactive
same,Potency,[7],inactive
same,max response,[8],14.5% and 0.308%
same,Potency,[9],inactive
same,outcome,[10],inactive
same,max response,[11],1.56% and -5.13%
same,max response,[12],1.16% (inactive) and 6.78% (inactive)
same,activity change % (negative = inhibition),[15],-2.35% (inactive) and -11.2% (inactive)
same,Potency,[13],inactive
CCCOC(=O)c1ccc(O)cc1,activation,[2],0.147% (inactive) and -2.34% (inactive) and 4.63% (inactive)
same,outcome,[14],inactive
CCCCCCCCOc1ccc(C(=O)c2ccccc2)c(O)c1,activation,[2],-1.08% (inactive)
same,outcome,[14],inactive
Nc1ccc([N+](=O)[O-])cc1O,outcome,[1],inactive
same,activation,[2],-3.53% (inactive) and -2.23% (inactive)
same,outcome,[14],inactive
COc1ccccc1O,activation,[2],-0.0206% (inactive) and -3.83% (inactive) and 1.01% (inactive)
same,outcome,[14],inactive
Cc1cc(O)ccc1Cl,outcome,[1],inactive
same,activation,[2],1.93% (inactive)
same,Potency,[4],inactive
same,outcome,[14],inactive
same,max response,[16],44.7%
same,Potency,[17],inactive
same,outcome,[5],inactive
same,Potency,[6],inactive
same,Potency,[7],inactive
same,max response,[8],-6.7%
same,Potency,[9],inactive
same,outcome,[10],inactive
same,max response,[11],3.81%
same,max response,[12],-4.22% (inactive)
same,activity change % (negative = inhibition),[15],1.27% (inactive)
same,Potency,[13],inactive
same,Potency,[18],inactive
same,Potency,[19],inactive
same,Potency,[20],inactive
OCc1c[nH]c2ccccc12,activation,[2],1.66% (inactive)
same,outcome,[14],inactive
c1cc2ccc3cccc4ccc(c1)c2c34,activation,[2],-4.41% (inactive) and -1.09% (inactive)
same,activation,[3],1.46% (inactive) and -7.46% (inactive)
same,Potency,[4],inactive
same,outcome,[14],inactive
same,max response,[16],50.8% and 2.37%
same,Potency,[17],inactive
same,outcome,[5],inactive
same,Potency,[6],inactive
same,Potency,[7],inactive
same,max response,[8],-6.58% and -8.62%
same,Potency,[9],inactive
same,outcome,[10],inactive
same,max response,[11],-9.93% and -1.15%
same,max response,[12],0.282% (inactive) and -8.73% (inactive)
same,activity change % (negative = inhibition),[15],8.95% (inactive)
same,Potency,[13],inactive
same,Potency,[18],inactive
